The record followed here is PubChem BioAssay (NCATS).

Assay [1] deals with Lysosomal acid glucosylceramidase (Homo sapiens) (UniProt P04062). In words: Glucocerebrosidase-p2 (AID 348; in the data active = potency below about 10 µM; also: potency is read from the fitted curve at half-maximal effect). As to conditions: purified GBA, blue fluorogenic substrate, 40 min. Summed up: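 Compounds titrated from 0.6 nM upwards against 0.2 nM enzyme in pH 5.9 citric acid/KH2PO4, taurocholate, tween-20; blue fluorogenic substrate 80 uM, 40 min room temperature, stopped and read Ex 365/Em 440 for AC50.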
Lysosomal acid glucosylceramidase (Homo sapiens), sequence (P04062 whole entry, looked up): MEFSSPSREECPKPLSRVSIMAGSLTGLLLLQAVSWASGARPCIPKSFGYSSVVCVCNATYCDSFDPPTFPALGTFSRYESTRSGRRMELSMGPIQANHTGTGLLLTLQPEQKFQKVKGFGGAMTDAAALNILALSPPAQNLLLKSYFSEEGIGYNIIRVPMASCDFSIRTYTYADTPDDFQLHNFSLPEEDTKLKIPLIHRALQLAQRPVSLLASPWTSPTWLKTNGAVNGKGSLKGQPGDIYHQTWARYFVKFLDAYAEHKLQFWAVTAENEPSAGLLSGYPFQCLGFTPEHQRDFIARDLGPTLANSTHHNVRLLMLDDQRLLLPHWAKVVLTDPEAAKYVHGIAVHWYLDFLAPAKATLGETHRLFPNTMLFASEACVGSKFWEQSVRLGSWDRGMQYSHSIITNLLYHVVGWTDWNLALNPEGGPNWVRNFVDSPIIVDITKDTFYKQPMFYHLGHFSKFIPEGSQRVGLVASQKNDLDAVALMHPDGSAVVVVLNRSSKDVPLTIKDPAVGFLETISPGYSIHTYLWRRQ

Assay [2] can be described thus: AP1 Signaling Pathway (AID 357). Also: % is scaled to controls: 0 for no effect and ±100 for the full control effect. As to conditions: ME-180 AP-1-bla reporter, EGF-induced, beta-lactamase ratio, 5 h; at 7.69 µM (top of the series) unless noted. Summed up:
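AP-1-bla ME-180 cells with beta-lactamase reporter under AP-1 response element, stimulated with EC50 EGF; compounds titrated, 5 hours at 37 degrees Celsius. CCF4 read at 460/530 nm ratio; positive and negative modulators judged by AC50.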

Assay [3] deals with Cytochrome P450 1A2 (Homo sapiens) (UniProt P05177). As to the kind of experiment: p450-cyp1a2 (AID 410; calls by dose curve; also: potency is read from the fitted curve at half-maximal effect;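 as to activity change, negative = inhibition: -100% = full effect of reference inhibitor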). Conditions: recombinant CYP1A2, luciferin-ME demethylation, luminescence; series mostly up to 11.4 µM. Summed up: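 Luminescent readout of luciferin formed from Luciferin-ME by human CYP1A2; data normalized against complete inhibition by 57 uM furafylline. Enzyme 20nM, substrate 100uM at Km, 100mM KPO4 buffer, 60 min reaction at room temperature.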
Cytochrome P450 1A2 (Homo sapiens), sequence (P05177 whole entry, looked up): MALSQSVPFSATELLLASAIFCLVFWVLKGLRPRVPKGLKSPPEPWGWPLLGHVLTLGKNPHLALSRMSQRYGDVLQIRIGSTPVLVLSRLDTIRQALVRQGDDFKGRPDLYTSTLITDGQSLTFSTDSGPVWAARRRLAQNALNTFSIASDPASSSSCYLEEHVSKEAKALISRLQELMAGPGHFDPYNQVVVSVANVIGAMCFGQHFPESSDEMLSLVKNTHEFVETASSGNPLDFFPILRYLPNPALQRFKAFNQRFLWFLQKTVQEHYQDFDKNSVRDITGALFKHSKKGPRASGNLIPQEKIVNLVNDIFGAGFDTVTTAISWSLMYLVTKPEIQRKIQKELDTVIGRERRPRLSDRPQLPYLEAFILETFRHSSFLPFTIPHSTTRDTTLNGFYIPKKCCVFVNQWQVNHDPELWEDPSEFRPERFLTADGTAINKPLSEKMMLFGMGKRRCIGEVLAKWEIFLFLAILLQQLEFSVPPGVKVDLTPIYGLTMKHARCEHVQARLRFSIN

The nature of assay [4]: NFAT Signaling Pathway (AID 444).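 Also: carbachol stimulus at about its EC50 of 1 µM final; % is scaled to controls: 0 for no effect and ±100 for the full control effect.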 As to conditions: Jurkat NFAT-bla M1, carbachol, beta-lactamase ratio, 5 h; at 7.69 µM (top of the series) unless noted. Summed up: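 Jurkat cells carrying an NFAT-driven β-lactamase reporter and co-transfected muscarinic M1 receptor were treated with compound plus carbachol (1 uM final, an EC50 level) for 5 h at 37 °C. CCF4 loading followed for 1 h at RT; 460/530 nm ratio gave %activity.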

Assay [5] is described as follows: Stat Signaling Pathway (AID 446).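 Also: ME-180 cervical cancer cells given 40 pM IL-6 alongside compound; SIE-controlled beta-lactamase reporter measured as 460/530 nm FRET emission ratio; % is scaled to controls: 0 for no effect and ±100 for the full control effect.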 Conditions: ME-180 SIE beta-lactamase reporter, IL-6 stimulated, 5 h; at 7.69 µM (top of the series) unless noted. The method in brief: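 Reporter line: ME-180 cervical carcinoma, SIE-beta-lactamase. Treatment: compound with 40 pM IL-6, 5 hrs, 37 C, in low-serum OPTI-MEM with 10 mM HEPES pH 7.3. Detection: 460/530 nm fluorescence.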

The target in assay [6] is Glucocorticoid receptor (Homo sapiens) (UniProt P04150). As to the kind of experiment: GR-GFP Redistribution (AID 450;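 active = compounds whose dose series gives a full or clear partial fitted curve of increased nuclear translocation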; also: potency is read from the fitted curve at half-maximal effect). Conditions: U2OS GR-GFP nuclear translocation, laser cytometry, 2 h.
Glucocorticoid receptor (Homo sapiens), sequence (P04150 whole entry, looked up, the tested form may be a part): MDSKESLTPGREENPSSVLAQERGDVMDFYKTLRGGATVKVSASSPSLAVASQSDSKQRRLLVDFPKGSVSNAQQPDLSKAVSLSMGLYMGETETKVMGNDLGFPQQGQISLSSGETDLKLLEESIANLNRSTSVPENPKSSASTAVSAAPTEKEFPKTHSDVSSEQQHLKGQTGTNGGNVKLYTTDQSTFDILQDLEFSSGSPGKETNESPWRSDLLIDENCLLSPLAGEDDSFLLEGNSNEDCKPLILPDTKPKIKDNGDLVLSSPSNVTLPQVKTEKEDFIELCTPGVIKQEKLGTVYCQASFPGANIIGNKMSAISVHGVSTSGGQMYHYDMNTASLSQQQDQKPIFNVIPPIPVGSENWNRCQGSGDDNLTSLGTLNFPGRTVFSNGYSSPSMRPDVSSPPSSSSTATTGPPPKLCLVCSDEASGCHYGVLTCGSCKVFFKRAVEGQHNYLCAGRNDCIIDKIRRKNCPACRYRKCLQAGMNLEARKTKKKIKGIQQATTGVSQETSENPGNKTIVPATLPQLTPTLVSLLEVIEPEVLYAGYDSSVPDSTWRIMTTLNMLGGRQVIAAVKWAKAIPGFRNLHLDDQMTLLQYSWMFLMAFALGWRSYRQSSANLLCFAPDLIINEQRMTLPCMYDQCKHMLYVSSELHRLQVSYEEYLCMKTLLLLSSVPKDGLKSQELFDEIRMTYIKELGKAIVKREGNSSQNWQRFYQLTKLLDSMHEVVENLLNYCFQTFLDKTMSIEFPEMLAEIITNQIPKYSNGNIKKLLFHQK
Assay [7] has the same target. As to the kind of experiment: GR-EFC Redistribution (AID 451; calls by dose curve; also: potency is read from the fitted curve at half-maximal effect). As to conditions: CHO-K1 GR-EFC translocation, beta-gal luminescence, 2 h. Summed up: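 CHO-K1 cells stably expressing nuclear-localized β-gal enzyme acceptor and GR fused C-terminally to the enzyme donor fragment; ligand-driven nuclear translocation restores β-gal by complementation. Compounds titrated up to 46 uM final, 2 h at 37 °C; luminescence read.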

The target of assay [8] is Mitogen-activated protein kinase 10 (Mus musculus) (UniProt Q61831). In words: JNK3 AlphaScreen Assay (AID 530).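 Also: kinase came from lysate of stimulated human HepG2 cells; signal reports phosphorylation of biotinylated GST-cJun 1-79 at Ser73 with 10 µM ATP; % is scaled to controls: 0 for no effect and ±100 for the full control effect.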 As to conditions: JNK3 lysate, c-Jun phosphorylation; series mostly up to 11.4 µM. Summed up: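 Inhibitors reduce antibody binding to phosphorylated biotin-cJun, lowering AlphaScreen luminescence. Lysates from HepG2 cells pre-activated by IL-1beta plus TNF-alpha supplied JNK3; compounds were titrated.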

The target in assay [9] is 3',5'-cyclic-AMP phosphodiesterase 4B (Homo sapiens) (UniProt Q07343). In words: qHTS Assay for Inhibitors of PDE-IV (AID 607; active = well fitted activation curve with a large enough effect in the main read-out, with a control signal flat, not every such curve was filed as active; also: % of control where 0% means no effect). As to conditions: HEK293 ACTOne CNG channel cells, membrane potential fluorescence; series mostly up to 22.9 µM. Summed up:
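Cell-based read-out of cAMP via a modified cyclic nucleotide-gated channel and membrane potential dye (535/590 nm) in HEK293 cells expressing PDE4 endogenously. Compounds tested up to 22.9 uM final; 100 uM RO 20-1724 reference.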
(In qHTS, concentration-response curves come from the screen itself.)

Assay [10] concerns the target Cytochrome P450 2C9 (Homo sapiens) (UniProt P11712). In words: qHTS Assay for Inhibitors and Substrates of Cytochrome P450 2C9 (AID 883; active = well fitted curve in the direction sought with a large enough effect; an effect the other way counts as inactive or inconclusive; also: nearly all actives have a fitted effect of over 60% in size; also: potency is read from the fitted curve at half-maximal effect). As to conditions: recombinant CYP2C9, luciferin-H luminescence, 60 min; series mostly up to 11.4 µM. Summed up: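 A luminogenic readout tracked human CYP2C9 (10nM) converting deoxyluciferin (100uM, at KM) in 25mM KPO4 during 60 min at 37C with regenerated NADPH. Values normalized to 57uM sulphaphenazole as complete inhibition.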

In assay [11] the target is Cytochrome P450 3A4 (Homo sapiens) (UniProt P08684). In words: qHTS Assay for Inhibitors and Substrates of Cytochrome P450 3A4 (AID 884; active = well fitted curve in the direction sought with a large enough effect; an effect the other way counts as inactive or inconclusive; also: nearly all actives have a fitted effect of over 50% in size; also: potency is read from the fitted curve at half-maximal effect). Conditions: recombinant CYP3A4, Luciferin-PPXE luminescence; series mostly up to 57.1 µM. The method in brief:
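20 nM human CYP3A4 with 25 uM Luciferin-PPXE (at KM) in 200 mM KPO4, preincubated 10 min with compound; NADPH regeneration started a 60 min RT reaction. Luciferin detected by luminescence, normalized to 57 uM ketoconazole as full inhibition.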

Assay [12] shares this target. In words: qHTS Assay for Activators of Cytochrome P450 3A4 (AID 885; active = well fitted curve in the direction sought with a large enough effect; an effect the other way counts as inactive or inconclusive; also: nearly all actives have a fitted effect of over 65% in size). Conditions: recombinant CYP3A4, Luciferin-PPXE luminescence, 60 min; series mostly up to 11.4 µM. Summed up:
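Signal was normalized against complete inhibition by 57 uM ketoconazole. The reaction used 20nM CYP3A4 with 25uM Luciferin-PPXE, 10-min compound preincubation and a 60-min NADPH-supported step at RT.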

Assay [13] deals with Cytochrome P450 2D6 (Homo sapiens) (UniProt P10635). As to the kind of experiment: qHTS Assay for Inhibitors and Substrates of Cytochrome P450 2D6 (AID 891; active = well fitted curve in the direction sought with a large enough effect; an effect the other way counts as inactive or inconclusive; also: nearly all actives have a fitted effect of over 60% in size; also: potency is read from the fitted curve at half-maximal effect). Conditions: recombinant CYP2D6, luciferin-ME EGE luminescence; series mostly up to 11.4 µM. The method in brief: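 Human CYP2D6 (5 nM) with 30 uM Luciferin-ME EGE (at Km) in 100 mM KPO4, compound preincubated 10 min, then NADPH regeneration system for 60 min at room temperature. Luciferin read by luminescence; normalized to 1.43 uM quinidine.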
Cytochrome P450 2D6 (Homo sapiens), sequence (P10635 whole entry, looked up): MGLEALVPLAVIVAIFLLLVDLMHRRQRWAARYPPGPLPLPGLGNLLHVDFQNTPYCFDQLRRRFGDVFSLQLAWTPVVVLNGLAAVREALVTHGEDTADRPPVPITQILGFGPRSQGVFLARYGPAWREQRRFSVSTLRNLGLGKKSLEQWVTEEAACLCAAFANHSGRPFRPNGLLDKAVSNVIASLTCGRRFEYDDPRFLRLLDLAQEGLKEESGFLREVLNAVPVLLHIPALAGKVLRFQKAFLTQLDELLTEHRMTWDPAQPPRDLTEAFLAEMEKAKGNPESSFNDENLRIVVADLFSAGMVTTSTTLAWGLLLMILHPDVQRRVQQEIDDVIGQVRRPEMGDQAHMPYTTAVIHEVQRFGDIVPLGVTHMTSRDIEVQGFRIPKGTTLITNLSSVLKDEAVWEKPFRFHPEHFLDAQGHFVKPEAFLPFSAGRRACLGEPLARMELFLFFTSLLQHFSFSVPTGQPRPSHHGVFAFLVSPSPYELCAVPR

In assay [14] the target is Cytochrome P450 2C19 (Homo sapiens) (UniProt P33261). In words: qHTS Assay for Inhibitors and Substrates of Cytochrome P450 2C19 (AID 899; active = well fitted curve in the direction sought with a large enough effect; an effect the other way counts as inactive or inconclusive; also: nearly all actives have a fitted effect of over 60% in size; also: potency is read from the fitted curve at half-maximal effect). As to conditions: recombinant CYP2C19, luciferin-H EGE luminescence; series mostly up to 11.4 µM. The method in brief:
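NADPH-dependent conversion of Luciferin-H EGE (10uM, at KM) by 5nM enzyme in 50mM KPO4, 60 min at 37C following 10 min compound preincubation. Stopped with luciferin detection buffer; luminescence read after 20 min.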

Values without a mark were called inactive. Inconclusive results are not listed. Active and inactive are the calls of the source. Unless noted, calls follow the shape of the dose curve; as a rule, active = well fitted curve in either direction with a large enough effect (not every such curve was filed as active); inconclusive = small, poorly fitted or top-dose-only effect, or another doubt; inactive = flat fitted curve, though single readings scatter.

Cytochrome P450 2C9 (Homo sapiens), sequence (P11712 whole entry, looked up): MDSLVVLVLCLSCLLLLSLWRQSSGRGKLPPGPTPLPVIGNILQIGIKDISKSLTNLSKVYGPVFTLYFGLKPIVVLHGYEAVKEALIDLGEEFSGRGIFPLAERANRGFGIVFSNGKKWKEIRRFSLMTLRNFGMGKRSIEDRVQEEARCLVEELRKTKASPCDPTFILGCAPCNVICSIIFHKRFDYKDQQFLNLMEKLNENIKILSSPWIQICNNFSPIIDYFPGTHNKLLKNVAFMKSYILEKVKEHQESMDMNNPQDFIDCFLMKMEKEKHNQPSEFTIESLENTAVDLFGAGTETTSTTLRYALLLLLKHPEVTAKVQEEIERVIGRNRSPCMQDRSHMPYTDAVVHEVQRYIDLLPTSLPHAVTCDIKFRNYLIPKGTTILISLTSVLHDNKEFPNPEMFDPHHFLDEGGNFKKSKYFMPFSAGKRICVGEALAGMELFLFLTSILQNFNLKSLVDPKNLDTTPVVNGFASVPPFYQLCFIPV
Cytochrome P450 2C19 (Homo sapiens), sequence (P33261 whole entry, looked up): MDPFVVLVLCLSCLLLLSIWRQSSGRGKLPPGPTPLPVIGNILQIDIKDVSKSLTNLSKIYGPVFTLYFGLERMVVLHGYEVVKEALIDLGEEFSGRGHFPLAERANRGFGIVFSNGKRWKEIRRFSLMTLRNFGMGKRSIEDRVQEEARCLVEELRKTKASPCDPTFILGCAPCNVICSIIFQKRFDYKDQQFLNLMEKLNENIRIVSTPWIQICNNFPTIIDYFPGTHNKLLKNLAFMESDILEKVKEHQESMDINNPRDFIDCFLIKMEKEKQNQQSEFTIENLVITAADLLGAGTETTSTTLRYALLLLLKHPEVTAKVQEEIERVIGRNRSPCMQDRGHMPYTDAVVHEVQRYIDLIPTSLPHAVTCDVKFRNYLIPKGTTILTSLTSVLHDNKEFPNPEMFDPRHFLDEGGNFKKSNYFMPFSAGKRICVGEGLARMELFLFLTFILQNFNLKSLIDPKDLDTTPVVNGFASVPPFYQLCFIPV
3',5'-cyclic-AMP phosphodiesterase 4B (Homo sapiens), sequence (Q07343 whole entry, looked up): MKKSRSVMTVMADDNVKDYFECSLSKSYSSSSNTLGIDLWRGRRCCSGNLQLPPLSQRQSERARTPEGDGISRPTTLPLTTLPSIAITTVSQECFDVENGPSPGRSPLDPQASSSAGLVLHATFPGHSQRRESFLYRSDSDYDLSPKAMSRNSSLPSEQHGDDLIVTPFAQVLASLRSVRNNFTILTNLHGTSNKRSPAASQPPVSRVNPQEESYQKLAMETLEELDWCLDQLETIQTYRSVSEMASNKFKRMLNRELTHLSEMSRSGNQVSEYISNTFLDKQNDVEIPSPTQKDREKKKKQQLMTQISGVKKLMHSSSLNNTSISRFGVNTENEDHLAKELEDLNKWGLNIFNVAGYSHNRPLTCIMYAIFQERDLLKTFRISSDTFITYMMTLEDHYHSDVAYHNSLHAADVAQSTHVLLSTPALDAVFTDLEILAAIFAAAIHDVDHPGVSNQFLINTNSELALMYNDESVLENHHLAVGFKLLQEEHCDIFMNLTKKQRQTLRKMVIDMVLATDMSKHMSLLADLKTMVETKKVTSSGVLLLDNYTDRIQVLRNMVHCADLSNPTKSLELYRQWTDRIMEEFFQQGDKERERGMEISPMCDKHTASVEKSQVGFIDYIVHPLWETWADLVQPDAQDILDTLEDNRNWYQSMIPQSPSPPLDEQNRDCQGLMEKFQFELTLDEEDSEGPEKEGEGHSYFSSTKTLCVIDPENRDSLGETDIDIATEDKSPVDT
Cytochrome P450 3A4 (Homo sapiens), sequence (P08684 whole entry, looked up): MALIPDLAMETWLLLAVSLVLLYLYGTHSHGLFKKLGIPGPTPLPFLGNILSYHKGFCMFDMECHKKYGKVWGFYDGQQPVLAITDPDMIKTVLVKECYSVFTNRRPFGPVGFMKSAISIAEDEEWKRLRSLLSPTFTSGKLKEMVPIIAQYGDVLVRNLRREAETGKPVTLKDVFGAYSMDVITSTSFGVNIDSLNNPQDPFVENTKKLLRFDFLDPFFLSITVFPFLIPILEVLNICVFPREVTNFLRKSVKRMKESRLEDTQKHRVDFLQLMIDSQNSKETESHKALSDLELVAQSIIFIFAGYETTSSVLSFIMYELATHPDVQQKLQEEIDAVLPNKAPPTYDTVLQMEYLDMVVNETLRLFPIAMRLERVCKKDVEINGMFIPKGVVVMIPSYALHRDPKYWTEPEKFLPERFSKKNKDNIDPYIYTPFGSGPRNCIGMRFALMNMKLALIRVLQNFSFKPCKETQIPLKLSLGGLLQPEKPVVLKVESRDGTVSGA

For `CC(=O)/C(=N\N=C(N)N)c1ccccc1`, the results for the Potency in [1], in assay [6] and in [7] were more than 11.4 µM, more than 46 µM and more than 9.22 µM, respectively. The activity change, negative = inhibition in assay [2] is 8.04%; in assay [3], -17.2% [at 2.29 µM]; in [4], -0.66%. Besides, the activity, negative = inhibition in assay [5] was 7.52%. For the same compound, the Potency entry in assay [8] and in assay [9] was “inactive” in each case.
For the compound `CC(CCC(=O)O)(c1cc(Br)c(O)c(Br)c1)c1cc(Br)c(O)c(Br)c1`, the Potency in [1] was more than 11.4 µM; in [6], more than 46 µM; in assay [7], more than 9.22 µM; in assay [10], 3.16 µM (active). Besides, the results for the activity change, negative = inhibition in assay [2], in assay [3] and in [4] were 17.5%, -17.9% [at 2.29 µM] and 3.8%, respectively. Moreover, the activity, negative = inhibition in assay [5] is 0.505%. The Potency entry in assay [8] and in assay [9] was “inactive” throughout.
Take `COc1c(NC(C)=O)c2ccccc2c2ccccc12`: the Potency in assay [1] was more than 11.4 µM; in assay [3] it was 0.398 µM (active); in [6] it was more than 46 µM; in [7], more than 9.22 µM. Further, the activity change, negative = inhibition in assay [2] was -1.26%; in [4], -6.36%. Besides, the activity, negative = inhibition in assay [5] is 1.8%. Also, the Potency result in assay [8], in assay [9] and in assay [10] was “inactive” in each case.
For `CN(C)CCCCN1CCc2c(n(C)c3ccccc23)C1=O`, the Potency in [1] is more than 11.4 µM; in assay [6], more than 46 µM; in assay [7], more than 9.22 µM. Besides, the activity change, negative = inhibition in assay [2] is 14%; in [3] it was -14.1% [at 2.29 µM]; in [4] it was 5.6%. In addition, the activity, negative = inhibition in assay [5] was 3.15%. The Potency result in [8] and in [9] was “inactive” in each case.
`O=c1[nH]c(SCc2c(Cl)c(Cl)c(Cl)c(Cl)c2Cl)nc(=S)[nH]1`: the Potency was more than 11.4 µM in [1]; 1 µM (active) in assay [3]; more than 46 µM in assay [6]; more than 9.22 µM in assay [7]; 1.26 µM (active) in assay [10]; 3.16 µM (active) in assay [11]. The results for the activity change, negative = inhibition in assay [2] and in assay [4] were 6.9% and 13.5%, respectively. The activity, negative = inhibition in [5] is -6.17%. Also, the Potency result in [8], in assay [9] and in assay [12] was “inactive” in each case.
For the compound `O=C(O)c1cscc1Cc1cccs1`, the results for the Potency in assay [1], in assay [6] and in [7] were more than 11.4 µM, more than 46 µM and more than 9.22 µM, respectively. In addition, the activity change, negative = inhibition in assay [2] is -0.132%; in assay [4], -2.63%. The Potency entry in assay [3], in assay [8], in assay [9] and in [10] was “inactive” throughout. For the same compound, the activity, negative = inhibition in assay [5] was 5.79%.
`O=C(N/N=C\c1cccc(O)c1)c1ccncc1`: the Potency in assay [1] is more than 11.4 µM; in [6], more than 46 µM; in assay [7], more than 9.22 µM. For the same compound, the activity change, negative = inhibition is -2.52% in assay [2] and -7.01% in assay [4]. For the same compound, the Potency entry in [3], in assay [8] and in assay [9] was “inactive” throughout. Also, the activity, negative = inhibition in assay [5] is 4.22%.
Regarding `Fc1cccc(F)c1C(Nc1nncs1)Nc1nncs1`, the Potency in assay [1] is more than 11.4 µM; in assay [6] it was more than 46 µM; in [7] it was more than 9.22 µM. Moreover, the activity change, negative = inhibition in assay [2] was 1.35%; in assay [3] it was 12.3% [at 2.29 µM]; in assay [4] it was 15.7%. Further, in assay [5], the activity, negative = inhibition is 6.21%. Moreover, the Potency entry in assay [8] and in [9] was “inactive” each time.
With `Cc1ccc(/C(C#N)=C/c2cccc([N+](=O)[O-])c2)cc1`, the Potency in [1] was more than 11.4 µM; in assay [3] it was 3.98 µM (active); in assay [6] it was more than 46 µM; in assay [7] it was more than 9.22 µM. Moreover, the activity change, negative = inhibition in [2] is 15.2%; in assay [4] it was -0.124%. Further, the activity, negative = inhibition in [5] is 11.8%. The Potency entry in [8] and in assay [9] was “inactive” in each case.
Consider `S=C(S)NCCCn1ccnc1`, for which the Potency was more than 11.4 µM in assay [1]; 3.16 µM (active) in assay [3]; more than 46 µM in assay [6]; more than 9.22 µM in assay [7]; 2 µM (active) in assay [10]; 1.58 µM (active) in assay [11]. For the same compound, the Potency in assay [13] was 0.794 µM (active). In addition, the figures for the activity change, negative = inhibition in [2] and in assay [4] were 7.59% and -2.39%, respectively. The activity, negative = inhibition in assay [5] is 6.25%. Besides, the Potency entry in [8], in [9] and in assay [12] was “inactive” each time.
As for `Nc1[nH]c(=S)[nH]c(=O)c1N=Nc1c(Br)cc(S(N)(=O)=O)cc1Br`, the Potency in assay [1] was more than 11.4 µM; in [3], 3.16 µM (active); in assay [6] it was more than 46 µM; in [7], more than 9.22 µM. The activity change, negative = inhibition in [2] is 1.56%; in assay [4], -0.337%. The activity, negative = inhibition in [5] is 12%. The Potency entry in assay [8], in assay [9], in assay [10] and in [14] was “inactive” throughout.
In the case of `N=C(N)SCCN1CCCCC1`, the results for the Potency in assay [1], in assay [6] and in assay [7] were more than 11.4 µM, more than 46 µM and more than 9.22 µM, respectively. The activity change, negative = inhibition in [2] was 10.8%; in assay [4], 0.176%; in assay [11], -31.7% [at 11.4 µM]. Moreover, the Potency result in assay [3], in [8], in [9], in assay [10], in assay [13] and in [14] was “inactive” each time. Moreover, the activity, negative = inhibition in [5] is -0.606%.
For `CCCCC[C@@H](O)[C@@H]1C(=O)O[C@@H](C)[C@@H](O)\C=C/C=C\C=C/C=C\C=C(\C)[C@H](O)C[C@H](O)C[C@H](O)C[C@H](O)C[C@H](O)C[C@H](O)C[C@@H]1O`, the Potency in assay [1] was more than 11.4 µM; in assay [6] it was more than 46 µM; in [7], more than 9.22 µM; in assay [14], 3.98 µM (active). The activity change, negative = inhibition was -1.52% in assay [2], 3.3% [at 2.29 µM] in assay [3] and -11.4% in assay [4]. In [5], the activity, negative = inhibition was 11%. Further, the Potency entry in assay [8], in [9], in assay [10] and in [13] was “inactive” throughout.
